Assay outcomes from PubChem.
In the library only some 19% were active in any assay of this set; here they are far more common.
KB-V1 MDR tox: KB-V1 MDR subline cytotoxicity; KB-V1 MDR cells viability, CellTiter-Glo, 72 h; actives 3.4% (n = 400,000); Potency, µM (highest dose often 46.1 µM), most hits filed as cytotoxic; AID 1347076; further: nearly all actives have a fitted effect of over 60% in size
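Cells of the MDR subline KB-V1 are plated, dosed with compound at multiple concentrations, and incubated 72 h at 37 degrees C; CellTiter-Glo is then added and luminescence read after 10 min.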
HT1080-NT tox: kills 2HG-producing HT-1080-NT fibrosarcoma cells | HT-1080-NT fibrosarcoma viability, CellTiter-Glo ATP luminescence, 48 h | Potency, µM (doses to about 46.1 µM), without a hit: at the top dose activity, negative = less viability, actives largely listed as cytotoxic | actives 1.6% (n = 360,000) | AID 686970;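 further: NT is the 2HG producing partner of a matched IDH1 knockdown line; 0% = DMSO-treated cells and -100% = media-only wells without cells; nearly all actives have a fitted effect of over 55% in size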
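Luminescent CellTiter-Glo readout after 48 hours of compound exposure at 37 degrees C defined viability of HT-1080-NT cells. Activity was normalized to DMSO wells and cell-free media wells; concentration-response curves were fitted and assigned curve classes.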
KB-3-1 cytotox: kills parental KB-3-1 adenocarcinoma cells; actives 1.4% (n = 400,000); KB-3-1 viability, CellTiter-Glo ATP luminescence, 72 h; Potency, µM (top dose mostly 46.1 µM), hits mostly cytotoxic; further: nearly all actives have a fitted effect of over 60% in size
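Cells are dispensed, compounds pinned in, plates held at 37 °C for 72 h, then CellTiter-Glo is added and luminescence read after 10 minutes. Cell line: parental KB-3-1 in phenol-red-free DMEM, 10% FBS.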
HT1080 IDH1KD tx: toxicity to HT-1080 IDH1 knockdown cells (counter line); HT-1080 IDH1 knockdown viability, ATP luminescence, 48 h; Potency, µM (highest dose often 46.1 µM), for inactives: at the highest dose activity, negative = toxicity, usual class: cytotoxic; actives 2% (n = 360,000); AID 686971;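 further: 0% = DMSO wells and -100% = cell-free medium wells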
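Cytotoxicity counter-line: IDH1KD HT-1080, 48 h, CellTiter-Glo. Curves classed by r2, magnitude and activity.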
DT40 TDP1 CPT: growth inhibition of DT40 Tdp1-/-;hTDP1 cells with camptothecin (screen for TDP1 inhibitors); chicken DT40 Tdp1-/-;hTDP1 cells + 20 nM CPT, ATP luminescence, 48 h; Potency, µM (highest dose often 46.2 µM), without a hit: at the top dose activity change, negative = growth inhibition, most hits filed as inhibitors; actives 12% (n = 420,000); AID 686979; further: nearly all actives have a fitted effect of over 55% in size
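Cell growth measured by CellTiter-Glo luminescence after a minimum 48 h, 37 C compound exposure with 20 nM CPT in Tdp1-knockout DT40 cells stably expressing hTDP1, seeded 400/well; qHTS titration format.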
TDP1 cell noCPT: qHTS for Inhibitors of human tyrosyl-DNA phosphodiesterase 1 (TDP1): qHTS in cells in absence of CPT; DT40 Tdp1-/- hTDP1 cells, no CPT, ATP luminescence, 48 h; Potency, µM (top dose mostly 46.2 µM), inactives show at the highest dose activity change, negative = growth inhibition, most hits filed as inhibitors; actives 15% (n = 420,000); further: nearly all actives have a fitted effect of over 55% in size
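Compound effects on proliferation are scored in DT40 Tdp1-/-;hTDP1 cells in the absence of CPT. ATP levels (CellTiter-Glo luminescence) are recorded after a ≥48 hr, 37 °C incubation.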
* hit, by the source's call; i = inactive; u = inconclusive; x = no result shown; ! = not active in a repeat; [ ] = dose if it differs, or a comment. The call rests on the fitted dose curve; in most records, active means well fitted curve in the direction sought with a large enough effect; inconclusive means small, poorly fitted or top-dose-only effect, or another doubt; inactive means no such curve, though single readings can be large; an effect the other way counts as inactive or inconclusive. Unless noted, on the % scale 0 is the no-effect control and ±100 the full control effect; potency means the concentration at half of the fitted maximal effect.

SMILES | KB-V1 MDR tox | HT1080-NT tox | KB-3-1 cytotox | HT1080 IDH1KD tx | DT40 TDP1 CPT | TDP1 cell noCPT
CCOc1ccc(OCCOC(=O)CN(C)S(=O)(=O)c2ccc(NC(C)=O)cc2)cc1 | i | 7.5% | i | 4.5% | -3.0% | 0.2%
CCCNC(=O)Cn1cnc2sc(C(=O)N3CCCC(C(=O)OCC)C3)c(C)c2c1=O (stereo not drawn) | i | 4.4% | i | 0.3%[9.24 µM] | 6.7% | -8.6%
CCc1ccccc1-n1c(SCC(=O)N2CCCC2)nnc1-c1ccccn1 | i | 10.0% | i | 10.3% | u | 20µM*
C/C(CC(=O)Nc1cccnc1)=N\NC(=O)C(C)Oc1ccc(Cl)cc1Cl (stereo not drawn) | i | 0.4% | i | -4.2% | 8.8% | -19.8%
COc1cn(-c2ccccc2)nc1C(=O)NCc1ccccc1 | i | -2.1% | i | -12.8% | -27.5% | -19.2%
CCn1c(-c2csc(C(C)C)c2)n[nH]c1=S | 20.6µM* | -0.3% | i | 2.9% | -14.2% | u
COc1ccccc1OCc1ccc(C(=O)c2ccccc2)cc1 | i | -17.1% | i | -0.5% | -15.3% | u
CC(=O)N1c2ccc(S(=O)(=O)NCC3CCC(C(=O)NC4CCC(C)CC4)CC3)cc2CC1C (stereo not drawn) | i | -27.8% | i | -12.4% | u | -24.0%
CCN(CC(O)Cn1c2ccccc2c2ccccc21)S(=O)(=O)c1ccc(F)cc1 (stereo not drawn) | 11.6µM* | u | u | u | u | u
Cn1cnnc1SCC(=O)N/N=C/c1ccc(OCC(N)=O)cc1 | i | 15.8% | i | 8.5% | 9.9% | 2.5%
COc1ccc(NC(=O)Nc2ccc3c(c2)C(=O)N([C@@H](C)CO)C[C@@H](C)[C@@H](CN(C)CC2CCCCC2)O3)cc1 | i | -2.8% | i | -19.0% | u | 23.1µM*
O=[N+]([O-])c1ccc(/C=N/Nc2ccc3ccccc3c2)o1 | i | u | i | u | u | -29.8%
CC(=O)Oc1ccc(N(C(C)=O)S(=O)(=O)c2ccc(C)cc2C)c2ccccc12 | i | u | i | -7.4% | 23.1µM* | u
COc1cc2c(cc1NC(=O)COc1ccc(Cl)cc1Br)oc1ccccc12 | u | x | i | x | -3.3% | 0.2%
O=C(O)C1CSC2(c3ccc(Br)cc3)CCC(=O)N12 (stereo not drawn) | i | 8.0% | i | 11.2% | 19.7% | u
CCn1ccc2c(OCC(=O)Nc3ccccc3C)cccc2c1=O | i | x | u | x | 14.6µM* | 11.6µM*
Cc1cc(C(=O)NC(Cc2ccccc2)C(=O)O)c(C)o1 (stereo not drawn) | i | -3.0% | i | 0.4% | -1.2% | -0.2%
CC(C)C[C@H]1CNC(=S)N1C[C@H]1CCCN1C[C@H](Cc1ccc(O)cc1)N1C[C@H](Cc2ccc(O)cc2)N(CC2CCCCCC2)C1=S | u | 11.6µM* | u | 13µM* | 4.61µM* | 6.51µM*
Cc1ccccc1-n1c(C)n[nH]c1=S | i | 12.6µM* | i | u | -17.6% | -2.2%
COc1ccc(S(N)(=O)=O)cc1C(=O)NNC(=O)CN(C)S(=O)(=O)c1ccc(Cl)cc1 | i | -0.9% | i | 9.9% | -2.4% | -5.4%
O=[N+]([O-])c1ccc(Oc2cccnc2)c([N+](=O)[O-])c1 | i | u | u | u | 4.11µM* | 5.8µM*
COc1cn(CC(=O)Nc2ccc(C)cc2)c(CN2CCCCC2)cc1=O | x | x | x | x | 10.1% | -13.6%
C/C(=N\N1C(=O)c2ccccc2NC1c1ccccc1)c1ccccc1O (stereo not drawn) | i | -9.8% | i | -13.2% | 4.61µM* | 7.31µM*
Cc1ccc(C)n1-c1cc(S(=O)(=O)N2CCOCC2)ccc1N1CCCC1 | i | -0.1% | i | 0.8% | 20.6µM* | 25.9µM*
CC(=O)c1ccc(NC(=O)c2ccc(S(=O)(=O)N3CCCC3)cc2)cc1 | u | 5.3% | i | 6.4% | u | 16.4µM*
SMILES | KB-V1 MDR tox | HT1080-NT tox | KB-3-1 cytotox | HT1080 IDH1KD tx | DT40 TDP1 CPT | TDP1 cell noCPT
c1ccc(-c2nnnn2-c2ccccc2)cc1 | i | 4.6% | i | -0.1% | 5.8% | 21.1%
CCOc1ccc(CCN2C(=S)N([C@@H](CC(C)C)CN3CCCC3CN3C(=S)NC[C@@H]3Cc3ccccc3)C[C@@H]2CC(C)C)cc1 (stereo partly drawn) | u | u | u | u | u | 16.4µM*
O=C(C[n+]1cccc2cccc(O)c21)c1ccccc1 | i | x | i | x | u | -12.1%
CSC[C@H]1CN(CCc2ccccc2)C(=O)[C@@H]1CC(=O)Nc1ccc(Br)cc1 | u | -5.2% | i | -11.0% | u | u
O=C(Nc1nc2n(n1)C(c1ccccc1)C=C(c1ccccc1)N2)c1ccc(Cl)c([N+](=O)[O-])c1 (stereo not drawn) | i | x | i | x | 11.6µM* | 11.6µM*
O=C1[C@@H](c2ccccc2)CC[C@@H]2C=CC[C@H]3CCN1[C@@H]32 | u | 11.8% | i | -1.1% | u | 16.4µM*
O=C(CSc1nnc(-c2ccco2)o1)c1ccc(O)cc1O | i | 3.6% | i | 6.0% | u | u
CC1(C(=O)Nc2ccc(Cl)c(C(F)(F)F)c2)Cc2c(-c3ccc(C(N)=O)cc3)ccnc2O1 (stereo not drawn) | u | 16.4µM* | u | 16.4µM* | 18.4µM* | 14.6µM*
O=C(COC(=O)c1cc(=O)c2ccccc2o1)NCc1ccc(Cl)cc1 | i | -3.5% | i | -4.3% | 2.6% | -9.2%
COc1ccc(-c2nc3c4ccccc4ccn3c2Cc2cccc(F)c2)cc1OC | i | 23.1µM* | i | u | u | u
Cc1ccccc1CNc1ccc(C(CC(N)=O)NC(=O)c2ccccc2)cc1[N+](=O)[O-] (stereo not drawn) | i | -3.5% | i | -1.5% | 16.4µM* | 23.1µM*
Cc1ccc(C(=O)Nc2cccc(NC(=O)c3ccc(C)o3)n2)o1 | i | -20.6% | i | -15.4% | -26.6% | -29.2%
CCOC(=O)CSC1=NC(=O)/C(=C\c2ccc(Cl)cc2)S1 | u | -25.2% | u | u | 4.61µM* | 7.31µM*
CCOc1ccc(S(=O)(=O)NCCC(=O)NCc2cccnc2)cc1 | i | -10.6% | i | -3.6% | -13.1% | -5.2%
NS(=O)(=O)c1ccc(NC(=O)/C=C/c2ccc3c(c2)OCO3)cc1 | i | 7.31µM* | 2.31µM* | 0.731µM* | -2.4% | -9.6%
O=C(Nc1ccc(S(=O)(=O)N2CCCCC2)cc1)c1ccncc1 | i | -8.4% | i | u | u | u
Cc1ccc(Cl)cc1NC(=O)c1oc2ccc(S(=O)(=O)N(C)C3CCCCC3)cc2c1C | x | x | x | x | 20.6µM* | u
